Measured values from the supplement of paper PMC6555819.

The sequences below were run on VDR:RXRa (NR concentration 270 nM, RXRa partner concentration 90 nM) (assay: PBM binding z-score (relative to random genomic background probes); higher = stronger binding; sequences stand for … in GC…GCGATTGACAGCGTAGAATGAAGG).
Description: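 Protein-binding microarray (Agilent 4x180K custom design, double-stranded 60-nt probes: 5' GC cap, 34-nt variable region, 24-nt constant primer region; full probe sequence given). Purified or IVT nuclear receptor:RXRα heterodimers (3:1 NR:RXRα, mostly 270:90 nM) or homodimers were incubated for 1 h in PBS with 2% milk and no ligand, then detected with Alexa488 antibodies. Fluorescence from o1-orientation probes (~5 replicates averaged) was converted to z-scores against 500 random hg19 background probes. Variable regions are seed direct-repeat (DR0–DR5) sites, all their single-nucleotide variants and half-site ablations.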

Row | Sequence | PBM binding z-score
1 | CCTTACGGGTTACTGACAGGTTATAGCATTTGGA | 0.637
2 | GAAACGAGGGCAAGTTGATAGCAGAGTTTGATGG | 1.51
3 | AGAATGAGTTTATTAAGATCAGGGAATTGCGGTC | 2.08
4 | AGAATGAGTTTACCAAAGATCAGGGAAACGCTTG | 1.05
5 | TCGAGTAGGGTACCAATGGGGCATTCAGCTTTCT | -0.337
6 | ACTCGGAGGACAAAGGTCATAGCTACGCCAGTGA | 4.68
7 | GGTAGCAGGCCATTTGGGTCACTCAATGACGGGC | 1.14
8 | CCGACTGGGGCAAGGTTGCCATAACGCACAGCCA | -0.351
9 | CGTCCAAGGTCAGCAAGTCAGTGAAAGCGACGTG | 2.93
10 | CCTACTGGGCCAAAAGTCATTGATTCCAATGCTC | -0.0662
11 | CTAACTAGGTCATTGACAGGACAGTGAATAGTAA | 2.2
12 | CGAACTAGGTTAAGGACAGTGAATCTCCGCACGC | -0.159
13 | TAGCCTAGGTCAAGGGCCAGTATACCACGCGAAC | 1.6
14 | CCTAGTTGGTCACGAGGTCACACACCGGATATGA | 4.77
15 | TCATATAGGTAAAGGTGAAAGCCGAACGATATGA | 0.743
16 | ATATGTAGGTTACATCCGGTTCATTCAGGCTATG | 4.76
17 | CGAACTAGGTCATGCAGGACAGTGAATACATTGA | 4.23
18 | TTACCAAGGTGAGTTGAGGTCGTTGATCCAACTC | 4.05
19 | TCTTGTAGATCAGCAGGTTCAGAAAGCTGGCCAA | 3.4
20 | TCATATAGGTAAAAGGTGAAAGTGGGTGTGGTAA | 2

Row | Sequence | PBM binding z-score
21 | CGTCCAAGGTCAATGCTAGGTCAGTGAAAGCATT | 4.81
22 | ATATATAGGTTATCGGGTCATTCAGTTTGCGCAT | 5.37
23 | ATCGAAATGTCGAAGGTGAGTATACCCACCCGAA | -0.0982
24 | ATCTCGAGGTAAAGATAGTTCAGTGAATGCAAAT | 1.23
25 | AATACAGGGTCACTAGGACAGAGTAGGTACGAAT | 3.97
26 | GGAACGAGGGCAAGTTGATCGCAGAGTTTGATGG | 0.673
27 | ATCTCTAGGTAACAAGCTCAGTGAAAGAGAGGAC | 0.159
28 | CCTACTGGGCCAAAGGTCATTGTTTCCAATGCTC | 4.11
29 | TCTATTAGTTGATGGGCAACCGACGAGTCCGTTT | 0.542
30 | CCGACTGGGGCAGAAAGGTTAGCATACCATCCGG | 0.00712
31 | TCTGCTAGGTCAGTTGGTAAGCTAACGAGCTGCC | -0.00155
32 | CCTCGGATGACAACAGGAGGTCAGAGCTGCCAGA | 1.55
33 | CGAACTAGGGCATCCAGGACAGTGAATACATTGA | 0.492
34 | ATCGAAAGGTCGATGTGAGTATAGAGAAAGGGAA | 1.97
35 | CAAACTAGGTCAAGGTCAAAGTGGGTTTGTGCCA | 5.74
36 | AGAATGAGGTTATTTAGATCAGGGAATTGCGGTC | 1.88
37 | CCTACTGGGCCAAAAAGATCATTGATGCCGATAA | -0.303
38 | ATCTCTAGGTAATGATAGTTCAGTGAATGCAAAT | 0.849
39 | GCGACTGGGGGATCAGCAGGTTACCATAACTTAA | 0.855
40 | TCGCGGAGGACACGAAAGGTCAGAGCTCGACATC | 3.13
